Inconclusive results are not listed. Active and inactive are the calls of the source. Calls come from the whole dose curve; as a rule, active = well fitted activation curve with a large enough effect in the signal ratio, with a control signal flat; inconclusive = small, poorly fitted or top-dose-only effect, or a change in a side signal; inactive = flat fitted curve, though single readings scatter; the % refers to the signal ratio.
The compounds below were run against Thyrotropin receptor (Homo sapiens) (UniProt P16473) (assay: Secondary Concentration-Response Assay for Agonists of the Thyroid Stimulating Hormone Receptor: HTRF Activity Detection). Settings: HEK293-TSHR cells, cAMP HTRF ratio, 30 min; series mostly up to 91.7 µM.
How it was run: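 Orthogonal confirmation in a separate TSHR-transfected HEK 293 line: cells in medium with 10 % FCS and 100 uM RO 20-1724 got compound for 30 min at room temperature. cAMP was measured by HTRF (d2-cAMP/anti-cAMP antibody), 615/660 nm emission.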
Potency is the fitted concentration of half-maximal effect.
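Throughout, for activation: HEK 293 cells stably expressing human TSHR with RO 20-1724 phosphodiesterase inhibitor; % of control where 0% means no effect.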

Chain of Thyrotropin receptor (Homo sapiens) (P16473 whole entry, looked up): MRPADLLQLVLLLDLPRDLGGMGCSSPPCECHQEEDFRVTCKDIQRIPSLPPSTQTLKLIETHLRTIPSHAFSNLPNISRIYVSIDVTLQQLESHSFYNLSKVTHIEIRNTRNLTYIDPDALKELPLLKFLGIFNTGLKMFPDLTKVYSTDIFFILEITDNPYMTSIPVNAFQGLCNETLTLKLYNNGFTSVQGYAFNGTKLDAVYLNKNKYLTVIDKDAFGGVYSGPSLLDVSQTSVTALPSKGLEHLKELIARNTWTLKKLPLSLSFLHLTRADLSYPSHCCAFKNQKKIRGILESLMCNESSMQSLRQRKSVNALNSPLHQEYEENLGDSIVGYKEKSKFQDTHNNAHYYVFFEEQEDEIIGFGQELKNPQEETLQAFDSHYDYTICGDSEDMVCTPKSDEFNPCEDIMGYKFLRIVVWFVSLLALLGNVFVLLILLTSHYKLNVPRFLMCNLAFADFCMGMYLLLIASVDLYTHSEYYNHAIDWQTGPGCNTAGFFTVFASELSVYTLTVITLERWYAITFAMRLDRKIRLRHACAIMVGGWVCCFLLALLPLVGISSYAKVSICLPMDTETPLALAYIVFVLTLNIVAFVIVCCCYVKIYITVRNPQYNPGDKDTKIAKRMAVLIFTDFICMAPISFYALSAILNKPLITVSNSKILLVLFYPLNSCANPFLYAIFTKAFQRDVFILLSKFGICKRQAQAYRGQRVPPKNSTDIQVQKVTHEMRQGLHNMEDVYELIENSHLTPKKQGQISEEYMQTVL

Potency, inactive:
CCCN1C(=O)c2ccccc2NC1c1cc(OC)c(OC)c(OC)c1 (centres undefined), O=C1c2ccccc2NC(c2ccc3c(c2)OCO3)N1Cc1ccco1 (centres undefined), COc1ccc(CN(Cc2ccccc2)C(C)=O)cc1COc1ccc(NC(C)=O)cc1, COc1cc(C2Nc3ccccc3C(=O)N2Cc2ccccc2)ccc1OCc1ccccc1 (centres undefined), O=C1c2ccccc2NC(c2ccccc2)N1Cc1ccco1 (centres undefined), COc1ccc2c(c1OC)C(=O)N1c3ccccc3C(=O)N(Cc3ccco3)C21 (centres undefined), COc1ccc(C2Nc3ccccc3C(=O)N2Cc2ccco2)cc1CN1C(=O)c2ccccc2C1=O (centres undefined)

Potency, active:
COc1ccc(-c2nc3ccccc3c(=O)n2Cc2ccco2)cc1COc1ccc(NC(C)=O)cc1 17.8 µM

activation, inactive:
Oc1ccccc1-c1cc(C(F)(F)C(F)F)nc(-c2ccccc2)n1 0.7% [at 0.00035 µM], Cc1cc(Cl)c(S(=O)(=O)Nc2ccc3c(c2)OCO3)cc1OCC(N)=O -1.33% [at 0.00035 µM], CCOC(=O)c1cnc(-n2nc(C)cc2C)nc1-n1nc(C)cc1C -0.245% [at 0.00035 µM], CN1C(=O)N(C)C2(c3ccccc3)Nn3c(s/c(=C/c4ccco4)c3=O)=NC12c1ccccc1 (centres undefined) 0.345% [at 0.00035 µM], CC(C)CC(=O)Nc1cccc(-c2cn3ccsc3n2)c1 0.105% [at 0.00035 µM], COc1cc2c(N3CCOCC3)cc(O)c(CC(=O)Nc3ccccc3)c2cc1OC 0.478% [at 0.00035 µM]

— PubChem BioAssay AID933 (National Center for Advancing Translational Sciences (NCATS), 2007)
